Screening data deposited in PubChem BioAssay by National Center for Advancing Translational Sciences (NCATS).
This is a sample that favours compounds with a hit; in the whole collection about 10% have one here.
GLS inhibitor: inhibitors of human glutaminase (GLS) | GLS enzymatic activity, qHTS titration | Potency, µM (titrated, usually from 45.5 µM), for the others: at the top dose activity change, negative = inhibition, actives largely listed as inhibitors | 410,000 compounds, 0.21% hits | AID 624170; further: on the % scale 0 is the no-effect control and ±100 the full control effect
Target sequence (O94925 whole entry, looked up): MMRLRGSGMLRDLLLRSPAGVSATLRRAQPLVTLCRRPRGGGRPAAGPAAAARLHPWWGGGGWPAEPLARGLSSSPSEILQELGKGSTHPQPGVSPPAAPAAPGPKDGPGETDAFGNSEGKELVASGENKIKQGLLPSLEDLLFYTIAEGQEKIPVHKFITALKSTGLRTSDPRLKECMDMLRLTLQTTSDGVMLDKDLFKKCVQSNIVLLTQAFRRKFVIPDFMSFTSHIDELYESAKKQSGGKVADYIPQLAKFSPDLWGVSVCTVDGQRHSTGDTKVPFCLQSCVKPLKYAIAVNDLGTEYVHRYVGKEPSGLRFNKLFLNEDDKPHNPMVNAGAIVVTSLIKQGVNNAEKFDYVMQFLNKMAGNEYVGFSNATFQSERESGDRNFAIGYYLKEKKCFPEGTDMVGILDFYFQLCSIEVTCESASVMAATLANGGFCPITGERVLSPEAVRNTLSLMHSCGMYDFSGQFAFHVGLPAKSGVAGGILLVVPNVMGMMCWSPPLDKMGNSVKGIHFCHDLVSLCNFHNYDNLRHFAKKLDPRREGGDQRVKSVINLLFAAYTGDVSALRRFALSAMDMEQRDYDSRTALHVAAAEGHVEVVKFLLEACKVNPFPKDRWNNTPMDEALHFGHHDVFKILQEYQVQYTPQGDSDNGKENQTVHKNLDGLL
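hKGA in 45 mM KH2PO4 (pH 8.2), 0.02% Tween-20 with compound, then 1mM L-Glutamine (stock as added) plus glutamate oxidase/HRP/Amplex red coupling mix. Fluorescence read initially and after 30 min at RT; signal change reflects glutamate formation.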
JMJD2A Tudor: JMJD2A Tudor domain (human) inhibition; O75164; AlphaScreen JMJD2A-Tudor / H3K4me3 peptide binding; Potency, µM (highest dose often 114 µM), inactives show at the highest dose activity change, negative = inhibition, most hits filed as inhibitors; 390,000 compounds, 4.4% hits; AID 504339; further: on the % scale 0 is the no-effect control and ±100 the full control effect; nearly all actives have a fitted effect of over 50% in size
HP1b chromo inh: inhibitors of HP1-beta chromodomain binding to methylated histone tails | AID 540317 | 390,000 compounds, 0.56% hits | AlphaScreen HP1-beta / biotin-H3K9me3 peptide binding | Potency, µM (top dose mostly 114 µM), for the others: at the top dose activity change, negative = inhibition, most hits filed as inhibitors | P83916; further: nearly all actives have a fitted effect of over 70% in size
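HP1-beta protein (50 nM final) preincubated 30 min at room temperature with biotinylated H3(1-18)K9me3 peptide (50 nM) in PBS pH 7.4, 0.01% Tween-20, then compound added for 30 min. AlphaScreen streptavidin donor/nickel chelate acceptor beads (10 ug/mL final), 30 min dark, luminescence read.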
G9a inh: blocks human histone lysine methyltransferase G9a; Potency, µM (series often up to 102 µM), for inactives: at the highest dose activity, negative = inhibition, most hits filed as inhibitors; AID 504332; 350,000 compounds, 8.8% hits; G9a H3K9 monomethylation, AlphaScreen, 2 h; Q96KQ7; further: on the % scale 0 is the no-effect control and ±100 the full control effect; nearly all actives have a fitted effect of over 75% in size
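Compounds were preincubated with 20 nM G9a for 15 min, after which biotinylated H3K9 peptide (500 nM) and SAM (20 uM) started a 2 h room-temperature reaction. Monomethylated product was quantified by antibody-based AlphaScreen chemiluminescence.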
BAZ2B inh: BAZ2B (human) inhibition; AlphaScreen BAZ2B-H3K14Ac peptide displacement; AID 504333; 360,000 compounds, 4.4% hits; Potency, µM (series often up to 114 µM), without a hit: top-dose activity change, negative = inhibition, most hits filed as inhibitors; Q9UIF8; further: on the % scale 0 is the no-effect control and ±100 the full control effect; nearly all actives have a fitted effect of over 60% in size
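Multi-concentration screen (max 110 uM) measuring displacement of acetylated histone H3 peptide from BAZ2B by AlphaScreen, using 50 nM protein, 50 nM peptide and 10 ug/mL streptavidin donor plus Ni-chelate acceptor beads.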
* hit, by the source's call; [ ] = remark or other dose. The call rests on the fitted dose curve; in most records, active means well fitted curve in the direction sought with a large enough effect; inconclusive means small, poorly fitted or top-dose-only effect, or another doubt; inactive means no such curve, though single readings can be large; an effect the other way counts as inactive or inconclusive. Potency means the concentration at half of the fitted maximal effect.

C=C1c2ccccc2NC(=S)N1Cc1ccc2c(c1)OCO2 was read as GLS inhibitor 0.4%, JMJD2A Tudor -9.0%[11.4 µM], HP1b chromo inh 24.1%, G9a inh 31.6µM* and BAZ2B inh -32.3%.
`CC(=C/C(=O)O)/C=C/c1ccco1` gave GLS inhibitor 4.5%, JMJD2A Tudor -17.9%, HP1b chromo inh 19.8%, G9a inh 39.8µM* and BAZ2B inh -9.1%.
COc1ccc(-n2c(COc3ccc(C)cc3)n[nH]c2=S)cc1 was read as GLS inhibitor -8.1%, JMJD2A Tudor -36.9%, HP1b chromo inh 16.2% and BAZ2B inh 2.2%.
`Cc1ccc(/C([O-])=C(/C(=S)NCc2ccccc2)[n+]2cccc(CO)c2)cc1[N+](=O)[O-]` gave GLS inhibitor 5.5%, JMJD2A Tudor inconclusive, HP1b chromo inh -5.9%, G9a inh 28.2µM* and BAZ2B inh inconclusive.
Screening O=c1[nH]c(CN2CCc3ccccc32)nc2scc(-c3cccs3)c12 returned GLS inhibitor 10.8%, JMJD2A Tudor -28.0%, HP1b chromo inh 4.7%, G9a inh 17.8µM* and BAZ2B inh -14.3%.
`Cc1ccc(N2CCN(c3ccc(NC(=O)CCC(=O)O)cc3)CC2)cc1` gave GLS inhibitor 20.8%, JMJD2A Tudor -16.4%, HP1b chromo inh 9.4%, G9a inh inconclusive and BAZ2B inh 2.7%.
For COc1cccc(C(=O)N2CCN(C3CCN(Cc4ccccc4)CC3)CC2)c1OC the results were GLS inhibitor 7.3%, JMJD2A Tudor 0.794µM*, HP1b chromo inh 22.4µM*, G9a inh inconclusive and BAZ2B inh 17.8µM*.
For CC(=O)Nc1ccc(N2C(=O)CC(N3CC(C)OC(C)C3)C2=O)cc1 (stereo unspecified) the results were GLS inhibitor 4.5%, JMJD2A Tudor -12.6%, HP1b chromo inh 52.8%, G9a inh 22.4µM* and BAZ2B inh 8.1%.
Screening O=C(COc1ccccc1Cl)NC(=S)N1CCc2ccccc21 returned GLS inhibitor 2.0%, JMJD2A Tudor -24.6%, HP1b chromo inh 8.4%, G9a inh 14.3% and BAZ2B inh 1.9%.
`COc1cc(C(=O)Nc2nnc(SCC(=O)NCC3CCCO3)s2)cc(OC)c1OC` (stereo unspecified) gave GLS inhibitor 1.2%, JMJD2A Tudor -8.3%, HP1b chromo inh 42.0%, G9a inh 70.8µM* and BAZ2B inh inconclusive.
CC1(C)CCCC2=C1CC1C(=O)N(O)C(=O)C1C2 (stereo unspecified) was read as GLS inhibitor 19.8%, JMJD2A Tudor -1.6%, HP1b chromo inh 27.8%, G9a inh -1.2% and BAZ2B inh 18.7%.
Screening O=C(Nc1cc(=O)[nH]c2ncnn12)c1ccc(Cl)cc1Cl returned GLS inhibitor 4.6%, JMJD2A Tudor 79.4µM*, HP1b chromo inh 15.9%, G9a inh 8.91µM* and BAZ2B inh -1.9%.
Screening COc1ccc(CCNC(=O)CSc2ccccn2)cc1OC returned GLS inhibitor 12.1%, JMJD2A Tudor -9.8%, HP1b chromo inh 9.3%, G9a inh 11.2µM* and BAZ2B inh inconclusive.
`O=C(CCc1nnc2ccc(NCc3ccco3)nn12)N1CCN(c2ccccc2F)CC1` gave GLS inhibitor 8.4%, JMJD2A Tudor inconclusive, HP1b chromo inh 30.1% and BAZ2B inh 70.8µM*.
Screening COc1cccc(N2C(=O)C3C(C2=O)C3(c2ccccc2)c2ccccc2)c1 (stereo unspecified) returned GLS inhibitor 0.0%, JMJD2A Tudor -13.4%, HP1b chromo inh 8.7%, G9a inh 2.6% and BAZ2B inh -15.3%.
O=C(CC(NC(=O)C(F)(F)F)c1ccccc1)Nc1nnc(CCc2ccccc2)s1 (stereo unspecified) was read as GLS inhibitor 6.3%, JMJD2A Tudor -17.0%, HP1b chromo inh -11.8%, G9a inh 10µM* and BAZ2B inh 9.0%.
CCOc1ccc2c(c1)c(=O)c(S(=O)(=O)c1ccc(F)cc1)cn2CC(=O)Nc1ccccc1C was read as GLS inhibitor -3.8%, JMJD2A Tudor -16.6%, HP1b chromo inh 21.4%, G9a inh 4.1%[59 µM] and BAZ2B inh -9.9%.
Screening CCN1CCN(C(=O)C2CCN(c3nnc(C)c4c(C)n(-c5ccc(C)cc5)nc34)CC2)CC1 returned GLS inhibitor -2.9%, JMJD2A Tudor -17.4%, HP1b chromo inh 14.5%[57 µM], G9a inh inconclusive and BAZ2B inh -10.2%[57.1 µM].
`O=c1cc(O)c2sc(Nc3ccc(Cl)c(F)c3)nc2[nH]1` gave GLS inhibitor inconclusive, JMJD2A Tudor -26.2%, HP1b chromo inh 0.2%, G9a inh inconclusive and BAZ2B inh inconclusive.
For CCc1ccc2nc3sc(C(=O)N4CCc5ccccc54)c(N)c3cc2c1 the results were G9a inh 50.1µM* and BAZ2B inh -9.6%.
Screening COc1cc(/C=C/C(=O)c2ccccc2O)cc(OC)c1OC returned GLS inhibitor 18.4%, JMJD2A Tudor 50.1µM*, HP1b chromo inh -31.6%, G9a inh 44.7µM* and BAZ2B inh 56.2µM*.
`COc1ccccc1/C=C1\SC(=S)N(CC(=O)NC2CCS(=O)(=O)C2)C1=O` (stereo unspecified) gave GLS inhibitor -4.8%, JMJD2A Tudor -5.8%, HP1b chromo inh 25.4%, G9a inh 42.4% and BAZ2B inh -19.2%.
`COc1ccc(C2/C(=C(\O)c3ccc4c(c3)OCCO4)C(=O)C(=O)N2c2nc(C)c(C(C)=O)s2)cc1` (stereo unspecified) gave GLS inhibitor 2.8%, JMJD2A Tudor -27.8%, HP1b chromo inh 7.2%, G9a inh 44.7µM* and BAZ2B inh inconclusive.
CCCn1c(O)c(CN2CCCCC2)c(C)c(C#N)c1=O was read as GLS inhibitor 3.8%, JMJD2A Tudor inconclusive, HP1b chromo inh -12.6%, G9a inh -19.8%[59 µM] and BAZ2B inh -12.9%.
For Cc1ccc(S(=O)(=O)N2CCCCC2CCNC(=O)C(=O)NCC2CCCO2)cc1 (stereo unspecified) the results were GLS inhibitor 11.6%, JMJD2A Tudor -4.3%, HP1b chromo inh 22.1%, G9a inh -6.9% and BAZ2B inh 3.7%.
`Cc1cc(Cl)c2oc(C(=O)N(C)C3CCOC3)c(C)c2c1` (stereo unspecified) gave GLS inhibitor inconclusive, JMJD2A Tudor 14.1µM*, HP1b chromo inh 5.8%, G9a inh -7.3% and BAZ2B inh -17.4%.
Screening Cc1ccc(C)c2nc3sc(C(=O)N4CCCc5ccccc54)c(N)c3cc12 returned GLS inhibitor 2.3%, JMJD2A Tudor -33.6%, HP1b chromo inh 14.2%, G9a inh inconclusive and BAZ2B inh 1.3%.
Screening O=C(CSc1nc2cc(Cl)ccc2s1)c1ccco1 returned GLS inhibitor 11.7%, JMJD2A Tudor 29.5%, HP1b chromo inh 55.7%, G9a inh 15.1% and BAZ2B inh 43.6%.
`Cc1cccc(N2CCN(C(=O)c3ccc(NS(=O)(=O)c4ccc5[nH]c(=O)[nH]c5c4)cc3)CC2)c1C` gave GLS inhibitor 1.9%, JMJD2A Tudor inconclusive, HP1b chromo inh -16.3% and BAZ2B inh inconclusive.
Screening Cc1[nH]c2ccccc2c1SCCNC(=O)c1ccc(S(=O)(=O)N2CCCC2)cc1 returned GLS inhibitor -4.9%, JMJD2A Tudor -23.9%, HP1b chromo inh 20.3%, G9a inh -8.8% and BAZ2B inh -33.9%.
